A selection: hits, their analogues and other compounds. The true share with any hit is near 3.5%.
Pf apPOL inh: Pf-apPOL inhibitors, biochemical, fluorescence. Plasmodium falciparum apicoplast DNA polymerase (apPOL). Recombinant Pf-apPOL, molecular beacon fluorescence, 1.5 h. inhibition, % at 10 µM. 210,000 tested, 0.25% active. AID 1794808, 2022
mHTT CaM bind: mutant huntingtin-calmodulin interaction inhibitors – biochemical, AlphaScreen, primary screen | 190,000 tested, 3.6% active | AlphaScreen His-mHTT/GST-CaM binding, luminescence | P42858 | inhibition, % at 15 µM | AID 1671202, 2021
Of the large screens only hits and unclear results are named; the others gave an inactive call. Cut-off read from the data, not from the text of the source: active = inhibition above about 50%; inactive = the rest.

COCCCNC(=O)CCN1N=C(c2ccc(OC)cc2)CCC1=O	none
CCc1ccc(NS(=O)(=O)c2cc(Cl)ccc2OC)cc1	none
O=Cc1ccccc1OCc1ccc(F)cc1	none
Cc1cccc(NC(=O)N2CCC3(C2)Nc2cccnc2NC3=NCc2ccccc2)c1 (stereo not drawn)	none
CN(C)CCN(C)Cc1ccc(Cl)cc1Cl	none
COc1ccccc1C(=O)N1CCN=C1N1CCN(c2cccc(Cl)c2)CC1	none
Brc1ccc2c(c1)c1c3n2CCNC3CCC1 (stereo not drawn)	mHTT CaM bind 75
Cn1nc(COc2ccc(F)cc2)c2c1CCN(C(=O)Nc1ccc(F)c(Cl)c1)C2	mHTT CaM bind 55
Cc1cc(OCC(=O)NN)ccc1Cl	none
Cn1c(NN)nc2sc3c(c2c1=O)CC(C)(C)OC3	none
COc1ccc(N2C(=O)C3CCCN3C2c2sccc2C)cc1Cl (stereo not drawn)	none
COc1cccc(-c2nc(C3CCN(C(=O)c4cc5ccccc5[nH]4)CC3)no2)c1	none
COc1ccc(C)cc1NC(=O)C1CC(=O)N(CCc2c[nH]c3ccc(Cl)cc23)C1 (stereo not drawn)	none
O=[N+]([O-])c1cc([N+](=O)[O-])c2cc(-c3ccc(F)cc3)oc2c1	none
CCC(CC)C(=O)Nc1c2c(nn1-c1ccc(C)cc1)CS(=O)C2 (stereo not drawn)	none
O=C(c1noc2c1CCCCC2)N1CCC2(CC1)OCCO2	none
O=C(O)Cc1csc(NC(=O)CSc2nc3ccccc3s2)n1	none (no result: mHTT CaM bind)
O=c1[nH]c2ccc(S(=O)(=O)Nc3ccc(Br)cc3F)cc2[nH]c1=O	none
COc1cc(C(Nc2ccccn2)c2ccc3cccnc3c2O)cc(Br)c1OC (stereo not drawn)	mHTT CaM bind 98
Cc1ccc(NC(=O)CSc2nccc(N3CCCCCC3)n2)cc1F	none
CN(C)CCN(Cc1ccccc1)Cc1cccc(Br)c1	none
O=C1CSC(c2ccco2)N1Cc1ccccc1 (stereo not drawn)	none
CC1C(=O)N(Cc2cn(Cc3ccco3)nn2)CCS(=O)(=O)N1Cc1ccc(-c2cccc(N(C)C)c2)cc1 (stereo not drawn)	mHTT CaM bind 63.9
O=C(Nc1ccc(N2CCCC2)cc1)c1ccccc1F	mHTT CaM bind 88
CCOc1ccccc1C(=O)N1CCN(c2ccc(Cl)cc2)CC1	none
O=C(NC1CC1)c1ccc(OCC2CCCN(C(=O)c3ccsc3)C2)cc1 (stereo not drawn)	none
c1ccc(CN2CCN(Cc3ccccn3)CC2)nc1	none
CC(=O)N1CCc2sc(S(=O)(=O)Nc3ccccc3)cc2C1	none
COc1ccccc1/C=C1\SC(=O)N(CN2CCCC2)C1=O	mHTT CaM bind 70
CC(=O)c1c(C(C)=O)c(C)n(-c2ccc(N)cc2)c1C	none
CC(=O)NC1C(Oc2cccc(C)c2)OC2COC(C)(C)OC2C1O (stereo not drawn)	none
CCc1ccc(C(=O)N2CC(C(=O)NC)C3(CCCC3)C2)cc1 (stereo not drawn)	none
CCOc1ccc(S(=O)(=O)N2CCCc3ccccc32)c2cccnc12	none
O=S(=O)(NCCSCc1ccc(Cl)c(Cl)c1)c1ccc2c(c1)OCCO2	mHTT CaM bind 50.6
N#CCC(N)=Nc1sc2c(c1C#N)CCCC2	mHTT CaM bind 67
Brc1ccc2[nH]c3c(c2c1)CCCCC3	mHTT CaM bind 53 (no result: Pf apPOL inh)
COc1cc(Br)cc2c1OC1(C)CC2NC(=O)N1c1ccc(Cl)cc1 (stereo not drawn)	none
CCN(C(=O)c1ccc(F)cc1)C1C2CC3CC(C2)CC1C3 (stereo not drawn)	none
Cc1oc(C2CCN(C(=O)c3ccc(C(F)(F)F)cc3)CC2)nc1C(=O)N1CCCC1	mHTT CaM bind 50.6
N=c1n(Cc2ccccc2)c2ccccc2n1CC(O)COc1ccc(Cl)cc1 (stereo not drawn)	mHTT CaM bind 60
O=C(NCc1ccc(F)cc1)c1ccc(N2CCNC(c3ccccc3)C2)nc1 (stereo not drawn)	none
CCN(CC)c1ccc(NC2=C(n3nnc4ccccc43)C(=O)c3ccccc3C2=O)cc1	mHTT CaM bind 70
O=C1CC(c2cccs2)CC2=C1C(c1ccc(Cl)cc1)Nc1ccccc1N2 (stereo not drawn)	none
Cc1c(NC(=O)c2ncn[nH]2)cccc1-c1nc2cc(Cl)ccc2o1	mHTT CaM bind 53
O=C(CC1Nc2cccc3cccc(c23)NC1=O)Nc1cccc(C(F)(F)F)c1 (stereo not drawn)	mHTT CaM bind 51
Cc1ccc(N2C(=O)SC(Nc3ccc(C(=O)O)cc3)C2=O)cc1 (stereo not drawn)	none
O=C(NCc1ccc(F)cc1)N1CCn2cccc2C1Cc1ccccc1 (stereo not drawn)	none
C=CCNC(=O)Cc1ccccc1[N+](=O)[O-]	none
COc1ccccc1CNC(=O)C1=C2CCCN2c2ccccc2S1(=O)=O	none
CC(C)c1c(C(=O)NCC2CCCO2)cnn1-c1ccccc1Cl (stereo not drawn)	none
COc1cccc(Nc2ccc(-c3ccccc3)nn2)c1	none (no result: mHTT CaM bind)
Cc1cc(C)n(-c2ccc(Nc3ccc(NC(=O)c4ccco4)cc3)nn2)n1	mHTT CaM bind 66.8
Cc1ccc(CNS(=O)(=O)c2ccc3[nH]c4c(c3c2)CCCCC4)cc1	none
CC(C)CN(CC(C)C)S(=O)(=O)c1ccc2nc(-c3ccccc3)[nH]c2c1	none
O=C(NCC1(c2ccc(F)cc2)CC1)C(=O)Nc1ccc(OC(F)(F)F)cc1	none
Cn1cc2c3c(cccc31)CN(C(=O)Cc1cccc(F)c1)CC2	mHTT CaM bind 53
O=C(Nc1c(Cl)cccc1Cl)C1(c2ccccc2)CCOCC1	Pf apPOL inh 86
Oc1cccc(CN2CCCn3cccc3C2c2ccc(F)cc2)c1O (stereo not drawn)	mHTT CaM bind 98
COc1cccc(C2CC(=O)C3=C(C2)Nc2ccccc2NC3c2ccc(C)s2)c1 (stereo not drawn)	none
COc1cc(/C=C2/C=C(c3ccc(Br)cc3)OC2=O)c([N+](=O)[O-])cc1OC	none
O=C(O)C1C2C=CC(C2)C1C(=O)Nc1cccnc1 (stereo not drawn)	none
Fc1ccc(C2=CSC(N=Cc3ccco3)=NN2)cc1	mHTT CaM bind 68
O=S1(=O)N=C(Nc2ccccc2O)c2ccccc21	none
O=C1/C(=C/c2cc([N+](=O)[O-])cc(Br)c2O)Sc2ccccc21	mHTT CaM bind 89
COCOCCn1cc(CN2CCS(=O)(=O)N(Cc3ccc(-c4cccc(N(C)C)c4)cc3)C(C)C2=O)nn1 (stereo not drawn)	none
CCc1cc2c(=O)c(-c3ccc4c(c3)OCCO4)c(C)oc2cc1OCC(=O)OC	Pf apPOL inh 55
CCc1cccc(NC(=O)Cn2c(C)nc3c(c2=O)CCN(Cc2ccccc2)C3)c1	none
O=S(=O)(c1ccc(C2Nc3c(Cl)cc(Cl)cc3C3C=CCC32)cc1)N1CCOCC1 (stereo not drawn)	none
Cc1oc(C2CCN(C(=O)c3ccc(C(C)(C)C)cc3)CC2)nc1C(=O)N1CCCCC1	none
COc1ccc(C2CC(O)(c3ccccc3)Oc3c(C)ccc(C)c32)cc1 (stereo not drawn)	none
CCN(C(=O)CN1C(=O)NC2(CCCCC2)C1=O)c1ccccc1	none
COc1ccc(-c2cc3ccc(OC(=O)C(C)C)cc3oc2=O)c(OC)c1	mHTT CaM bind 78
CCc1cc(-c2n[nH]c(C)c2Oc2ccc(F)cc2)c(O)cc1O	mHTT CaM bind 100
COc1cc(C=C2SC(=S)N(c3ccc(O)cc3)C2=O)cc(OC)c1OC	none
CC1CCN(c2ncc3c(n2)CCN(Cc2cccc(F)c2F)C3)CC1	mHTT CaM bind 74

Screening results as filed in PubChem BioAssay.
